The full data set covers some 7,900 targets. This sample favours those with a hit. About 0.6% of all pairs of compound and target were hits. Values without a mark were called inactive.
What was measured:
Assay in all cases: log2 fold change, soluble protein after heating vs DMSO (PISA); higher = thermal stabilisation; K562 cells, 10 uM, 30 min; active = over 0.2 and 3.5 SD of the protein, either way, in both replicates (recomputed)
saracatinib = compound: CN1CCN(CCOc2cc(OC3CCOCC3)c3c(Nc4c(Cl)ccc5c4OCO5)ncnc3c2)CC1 [saracatinib]
Outline: (§1)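 K562 cells at 2×10^6 cells/mL were treated with 10 μM compound for 30 min. Aliquots were heated for 3 min across 48°C-58°C, pooled, and extracted in PBS with 0.5% NP-40 at 4°C; soluble protein was the supernatant after 21,000xg for 90 min. Soluble protein was quantified by TMTpro 16plex LC-MS/MS with channel sums equalised, and reported as log2 fold change in thermal stability against DMSO controls, with values from duplicates.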

sotrastaurin = compound: CN1CCN(c2nc(C3=C(c4c[nH]c5ccccc45)C(=O)NC3=O)c3ccccc3n2)CC1 [sotrastaurin]
Outline: as §1

alvocidib = compound: CN1CC[C@H](c2c(O)cc(O)c3c(=O)cc(-c4ccccc4Cl)oc23)[C@H](O)C1 [alvocidib]
Outline: as §1

Tubastatin A = compound: CN1CCc2c(c3ccccc3n2Cc2ccc(C(=O)NO)cc2)C1 [Tubastatin A]
Outline: as §1

[1] = compound: CNC(=O)C1=CC=CC=C1NC2=NC(=NC=C2Cl)NC3=C(C=C(C=C3)N4CCOCC4)OC
Outline: as §1

defactinib = compound: CNC(=O)c1ccc(Nc2ncc(C(F)(F)F)c(NCc3nccnc3N(C)S(C)(=O)=O)n2)cc1 [defactinib]
Outline: as §1

rucaparib = compound: CNCc1ccc(-c2[nH]c3cc(F)cc4c3c2CCNC4=O)cc1 [rucaparib]
Outline: as §1

[2] = compound: CNc1nc(-c2ccc3c(N)n[nH]c3c2)cc(N2C[C@@H](C(=O)NC3CCCCC3)CC[C@H]2C)n1
Outline: as §1

encorafenib = compound: COC(=O)N[C@@H](C)CNc1nccc(-c2cn(C(C)C)nc2-c2cc(Cl)cc(NS(C)(=O)=O)c2F)n1 [encorafenib]
Outline: as §1

[3] = compound: COC(=O)[C@H](CCSC)NC(=O)C1=C(C=C(C=C1)NC[C@H](CS)N)C2=CC=CC=C2
Outline: as §1

Chain of UniProt Q5MIZ7 (Q5MIZ7 whole entry, looked up): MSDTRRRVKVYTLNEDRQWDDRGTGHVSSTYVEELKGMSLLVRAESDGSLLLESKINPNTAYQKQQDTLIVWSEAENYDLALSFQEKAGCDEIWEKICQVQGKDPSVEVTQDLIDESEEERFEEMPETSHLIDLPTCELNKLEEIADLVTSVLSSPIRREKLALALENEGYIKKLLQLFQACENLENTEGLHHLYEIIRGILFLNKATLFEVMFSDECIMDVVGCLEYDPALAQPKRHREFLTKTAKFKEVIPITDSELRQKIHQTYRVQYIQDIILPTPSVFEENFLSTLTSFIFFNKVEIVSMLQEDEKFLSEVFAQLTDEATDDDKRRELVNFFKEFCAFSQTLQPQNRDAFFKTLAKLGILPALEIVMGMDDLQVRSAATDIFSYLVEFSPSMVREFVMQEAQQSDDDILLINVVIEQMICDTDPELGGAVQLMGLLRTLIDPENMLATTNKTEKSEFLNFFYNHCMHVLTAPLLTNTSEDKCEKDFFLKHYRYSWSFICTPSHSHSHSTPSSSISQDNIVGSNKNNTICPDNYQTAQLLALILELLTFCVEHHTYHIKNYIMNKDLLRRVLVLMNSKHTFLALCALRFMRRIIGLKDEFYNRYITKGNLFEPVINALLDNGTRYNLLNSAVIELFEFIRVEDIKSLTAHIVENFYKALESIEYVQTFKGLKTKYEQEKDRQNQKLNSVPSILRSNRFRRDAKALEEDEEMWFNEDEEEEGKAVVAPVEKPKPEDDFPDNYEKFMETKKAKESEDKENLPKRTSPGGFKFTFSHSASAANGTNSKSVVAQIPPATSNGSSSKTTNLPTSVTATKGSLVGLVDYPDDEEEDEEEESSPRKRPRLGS
Chain of UniProt O96011 (O96011 whole entry, looked up, change not shown): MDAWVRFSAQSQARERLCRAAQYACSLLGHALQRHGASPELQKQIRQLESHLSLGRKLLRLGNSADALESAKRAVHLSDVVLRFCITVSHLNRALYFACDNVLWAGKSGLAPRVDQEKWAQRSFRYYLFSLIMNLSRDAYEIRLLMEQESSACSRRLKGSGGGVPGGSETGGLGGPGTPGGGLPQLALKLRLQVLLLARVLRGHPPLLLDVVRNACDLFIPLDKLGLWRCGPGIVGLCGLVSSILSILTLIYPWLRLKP
Chain of UniProt P13861 (P13861 whole entry, looked up): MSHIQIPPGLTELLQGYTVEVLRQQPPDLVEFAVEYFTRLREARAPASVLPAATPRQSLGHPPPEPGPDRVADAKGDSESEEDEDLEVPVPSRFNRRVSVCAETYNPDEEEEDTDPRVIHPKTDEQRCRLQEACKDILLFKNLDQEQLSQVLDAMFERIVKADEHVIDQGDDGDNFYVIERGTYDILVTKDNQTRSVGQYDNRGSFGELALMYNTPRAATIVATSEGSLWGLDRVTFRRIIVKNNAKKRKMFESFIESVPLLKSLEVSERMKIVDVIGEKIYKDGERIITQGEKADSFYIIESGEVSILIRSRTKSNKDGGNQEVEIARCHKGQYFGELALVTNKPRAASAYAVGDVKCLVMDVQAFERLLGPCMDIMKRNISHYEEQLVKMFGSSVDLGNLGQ
Chain of UniProt Q16537 (Q16537 whole entry, looked up): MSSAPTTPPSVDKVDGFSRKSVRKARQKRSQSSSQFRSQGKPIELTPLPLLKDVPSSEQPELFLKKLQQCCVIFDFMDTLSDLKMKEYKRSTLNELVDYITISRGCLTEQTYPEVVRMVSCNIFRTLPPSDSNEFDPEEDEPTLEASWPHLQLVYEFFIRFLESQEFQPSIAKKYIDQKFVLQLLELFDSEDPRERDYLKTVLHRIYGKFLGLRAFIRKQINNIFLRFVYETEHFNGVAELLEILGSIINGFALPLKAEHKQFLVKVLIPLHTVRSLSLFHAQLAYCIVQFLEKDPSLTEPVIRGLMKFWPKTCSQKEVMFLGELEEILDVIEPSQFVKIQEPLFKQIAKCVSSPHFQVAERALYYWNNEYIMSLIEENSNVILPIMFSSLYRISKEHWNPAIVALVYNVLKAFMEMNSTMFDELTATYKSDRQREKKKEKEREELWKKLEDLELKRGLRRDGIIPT
Chain of UniProt Q7RTV0 (Q7RTV0 whole entry, looked up): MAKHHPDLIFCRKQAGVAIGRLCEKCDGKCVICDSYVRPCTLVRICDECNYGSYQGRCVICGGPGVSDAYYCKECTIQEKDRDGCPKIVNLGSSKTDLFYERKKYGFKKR
Chain of UniProt P46019 (P46019 whole entry, looked up): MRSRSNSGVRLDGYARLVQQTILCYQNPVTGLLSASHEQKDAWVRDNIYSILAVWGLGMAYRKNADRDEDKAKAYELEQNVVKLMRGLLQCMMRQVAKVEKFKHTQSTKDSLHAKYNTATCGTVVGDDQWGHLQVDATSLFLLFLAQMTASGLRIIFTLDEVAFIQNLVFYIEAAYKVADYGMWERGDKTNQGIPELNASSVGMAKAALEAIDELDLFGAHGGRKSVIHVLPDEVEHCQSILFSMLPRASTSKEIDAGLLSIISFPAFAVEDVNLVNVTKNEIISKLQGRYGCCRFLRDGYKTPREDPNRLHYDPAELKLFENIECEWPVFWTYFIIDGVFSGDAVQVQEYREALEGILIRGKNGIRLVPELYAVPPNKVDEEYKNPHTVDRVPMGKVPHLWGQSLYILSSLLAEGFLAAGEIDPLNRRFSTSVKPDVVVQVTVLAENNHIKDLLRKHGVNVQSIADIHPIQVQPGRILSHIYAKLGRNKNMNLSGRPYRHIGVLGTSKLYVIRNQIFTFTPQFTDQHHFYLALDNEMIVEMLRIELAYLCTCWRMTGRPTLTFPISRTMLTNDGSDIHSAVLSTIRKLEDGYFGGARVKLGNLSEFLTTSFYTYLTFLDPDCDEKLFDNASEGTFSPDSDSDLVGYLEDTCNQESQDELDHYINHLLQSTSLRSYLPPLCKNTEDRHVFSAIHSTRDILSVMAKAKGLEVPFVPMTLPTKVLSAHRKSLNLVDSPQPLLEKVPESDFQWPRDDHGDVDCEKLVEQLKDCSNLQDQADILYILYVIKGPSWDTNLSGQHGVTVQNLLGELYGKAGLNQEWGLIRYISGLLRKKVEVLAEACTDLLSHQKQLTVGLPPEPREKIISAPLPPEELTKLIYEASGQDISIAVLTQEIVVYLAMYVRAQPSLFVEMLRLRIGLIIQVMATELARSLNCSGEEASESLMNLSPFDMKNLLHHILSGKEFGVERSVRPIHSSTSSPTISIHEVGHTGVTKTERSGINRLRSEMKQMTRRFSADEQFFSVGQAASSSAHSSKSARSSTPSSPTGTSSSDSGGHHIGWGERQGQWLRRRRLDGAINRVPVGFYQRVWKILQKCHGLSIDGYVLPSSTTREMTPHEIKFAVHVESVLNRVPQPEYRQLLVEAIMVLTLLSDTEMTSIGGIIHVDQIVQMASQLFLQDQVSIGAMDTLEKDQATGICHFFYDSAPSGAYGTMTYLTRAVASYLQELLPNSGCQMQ
Chain of UniProt Q8N4L2 (Q8N4L2 whole entry, looked up): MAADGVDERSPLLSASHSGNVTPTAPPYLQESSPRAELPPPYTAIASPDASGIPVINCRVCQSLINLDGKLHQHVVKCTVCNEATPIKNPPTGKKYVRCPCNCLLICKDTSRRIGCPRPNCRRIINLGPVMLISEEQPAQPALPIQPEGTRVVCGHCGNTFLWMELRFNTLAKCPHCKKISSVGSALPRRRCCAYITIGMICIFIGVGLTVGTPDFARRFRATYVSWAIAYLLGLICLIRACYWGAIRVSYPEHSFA
Chain of UniProt O95394 (O95394 whole entry, looked up): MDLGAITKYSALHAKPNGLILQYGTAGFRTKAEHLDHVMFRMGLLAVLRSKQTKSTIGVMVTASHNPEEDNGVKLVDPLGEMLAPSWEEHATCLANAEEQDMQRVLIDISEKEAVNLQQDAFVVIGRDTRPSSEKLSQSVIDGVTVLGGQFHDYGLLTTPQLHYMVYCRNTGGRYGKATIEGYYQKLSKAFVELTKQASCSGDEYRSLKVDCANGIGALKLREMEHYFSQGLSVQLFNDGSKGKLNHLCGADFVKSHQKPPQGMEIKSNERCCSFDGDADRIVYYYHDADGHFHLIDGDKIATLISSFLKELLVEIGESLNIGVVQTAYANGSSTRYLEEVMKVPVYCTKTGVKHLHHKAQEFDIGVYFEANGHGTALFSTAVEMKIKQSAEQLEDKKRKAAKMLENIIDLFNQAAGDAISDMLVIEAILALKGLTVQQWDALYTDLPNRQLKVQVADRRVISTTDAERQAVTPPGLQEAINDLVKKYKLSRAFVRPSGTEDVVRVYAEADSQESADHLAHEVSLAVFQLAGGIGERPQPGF
Chain of UniProt P15735 (P15735 whole entry, looked up): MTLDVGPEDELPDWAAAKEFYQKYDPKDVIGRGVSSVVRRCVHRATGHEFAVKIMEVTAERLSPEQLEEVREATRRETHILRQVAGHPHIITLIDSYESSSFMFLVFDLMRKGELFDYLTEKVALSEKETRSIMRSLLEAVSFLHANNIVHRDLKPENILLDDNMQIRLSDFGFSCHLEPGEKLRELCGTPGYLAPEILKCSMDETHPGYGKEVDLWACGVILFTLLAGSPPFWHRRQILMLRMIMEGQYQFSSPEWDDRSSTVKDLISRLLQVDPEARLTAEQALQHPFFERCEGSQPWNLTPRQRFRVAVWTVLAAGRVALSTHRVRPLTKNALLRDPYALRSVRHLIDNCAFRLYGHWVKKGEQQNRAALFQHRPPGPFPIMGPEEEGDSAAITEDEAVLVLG
Chain of UniProt Q9Y244 (Q9Y244 whole entry, looked up): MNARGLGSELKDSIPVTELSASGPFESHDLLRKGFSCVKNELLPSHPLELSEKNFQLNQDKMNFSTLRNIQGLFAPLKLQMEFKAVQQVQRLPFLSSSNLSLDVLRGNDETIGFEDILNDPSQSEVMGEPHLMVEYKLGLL
Chain of UniProt Q9Y3C6 (Q9Y3C6 whole entry, looked up): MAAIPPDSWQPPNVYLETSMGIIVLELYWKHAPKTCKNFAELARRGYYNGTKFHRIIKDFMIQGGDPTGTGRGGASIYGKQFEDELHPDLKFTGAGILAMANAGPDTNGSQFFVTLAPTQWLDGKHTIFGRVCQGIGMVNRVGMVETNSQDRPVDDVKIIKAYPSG
Chain of UniProt Q9Y2Y1 (Q9Y2Y1 whole entry, looked up): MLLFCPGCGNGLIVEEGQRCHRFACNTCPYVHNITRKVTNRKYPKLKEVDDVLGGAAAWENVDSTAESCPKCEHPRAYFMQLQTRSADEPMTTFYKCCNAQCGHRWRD

Target	log2 fold change (saracatinib)	log2 fold change (sotrastaurin)	log2 fold change (alvocidib)	log2 fold change (Tubastatin A)	log2 fold change [1]	log2 fold change (defactinib)	log2 fold change (rucaparib)	log2 fold change [2]	log2 fold change (encorafenib)	log2 fold change [3]
PI4K2A (UniProt Q9BTU6)	0.058	0.041	0.013	-0.008	-0.024	-0.014	-0.027	-0.11	0.057	0.02
PSMC6 (UniProt P62333)	-0.01	0.015	0.09	-0.025	-0.003	0.079	0.04	0.009	0.035	0.026
PDCD6IP (UniProt Q8WUM4)	-0.11	-0.227	-0.132	0.048	0.034	-0.141	0.119	0.055	0.138	-0.048
PHF5A (UniProt Q7RTV0)	0.069	0.047	0.045	-0.027	0.05	0.141	0.04	-0.086	-0.017	0.023
PLCB3 (UniProt Q01970)	-0.044	-0.039	-0.02	-0.027	0.023	-0.074	-0.015	-0.045	0.004	-0.083
PPP2R5E (UniProt Q16537)	-0.077	0.012	-0.069	0.005	0.083	-0.025	-0.008	0.074	0.021	-0.017
POLR3K (UniProt Q9Y2Y1)	0.052	-0.049	0.038	0.044	-0.035	-0.086	0.089	-0.098	-0.019	0.015
PSMD8 (UniProt P48556)	-0.039	-0.032	0.135	0.003	-0.009	0.1	0.003	0.028	0.041	0.043
PPP1R35 (UniProt Q8TAP8)	0.034	-0.011	-0.03	0.035	-0.029	-0.007	0.019	-0.109	0.072	0.052
PHKG2 (UniProt P15735)	0.002	-0.071	-0.069	0.029	0.167	0.026	-0.032	0.1	0.181	-0.025
PPIL1 (UniProt Q9Y3C6)	-0.007	-0.088	0.096	-0.016	0.042	0.09	0.056	-0.062	0.052	-0.042
PLCG1 isoform 2 (UniProt P19174)	-0.131	-0.005	-0.007	0.1	-0.048	-0.128	0.088	0.054	0.012	-0.007
PRKAR2A (UniProt P13861)	0.034	-0.121	-0.023	-0.029	0.027	-0.02	-0.015	-0.04	0.017	-0.015
PGGHG (UniProt Q32M88)	0.061	-0.014	0.009	0.04	-0.029	0.127	0.02	0.017	-0.086	-0.02
PPP4R3B (UniProt Q5MIZ7)	-0.008	-0.05	-0.11	0.022	0.057	-0.023	-0.065	-0.033	0.014	0.003
POLR2B (UniProt P30876)	-0.071	-0.032	0.254 (active)	-0.01	-0.016	0.173	0.174	-0.012	0.056	-0.044
POLR2A (UniProt P24928)	-0.012	0.034	0.329 (active)	-0.012	-0.035	0.241	0.126	0.025	0.027	-0.07
POLR2M (UniProt Q6EEV4)	0.011	-0.015	-0.178	-0.131	0.097	-0.081	-0.145	-0.084	-0.047	0.026
POMP (UniProt Q9Y244)	0.075	0.035	0.046	-0.067	-0.035	-0.014	-0.013	-0.114	-0.071	0.136
PTTG1 (UniProt O95997)	-0.061	-0.004	0.004	0.141	-0.145	-0.029	-0.145	-0.088	-0.001	0.031
PEX11B (UniProt O96011)	0.052	-0.009	-0.001	-0.021	0.001	-0.042	-0.006	-0.022	0.024	-0.041
PPP1CA (UniProt P62136)	0.036	-0.03	-0.027	-0.024	-0.009	-0.033	-0.008	-0.028	-0.009	0.018
PLEKHM2 (UniProt Q8IWE5)	-0.002	-0.047	-0.119	0.029	-0.215	-0.054	-0.087	-0.019	0.058	-0.014
PPP6R1 (UniProt Q9UPN7)	0.058	-0.064	-0.017	-0.08	0.038	-0.058	-0.013	-0.044	0.034	-0.027
PHKA2 (UniProt P46019)	0.032	-0.085	-0.088	-0.021	0.135	0.012	-0.063	-0.009	-0.022	-0.03
PCK2 (UniProt Q16822)	0.021	-0.003	-0.113	-0.139	-0.006	-0.048	-0.009	0.015	-0.007	0.01
PIP4P2 (UniProt Q8N4L2)	0.056	-0.003	-0.048	0.072	-0.007	0.004	-0.003	-0.106	-0.04	0.093
PDCD2L (UniProt Q9BRP1)	-0.072	-0.148	-0.077	0.048	0	-0.068	0.038	-0.031	0.127	-0.007
PUM1 isoform 3 (UniProt Q14671)	-0.01	-0.023	-0.059	0.004	-0.019	-0.078	0.082	-0.039	-0.01	0.001
PGM3 isoform 4 (UniProt O95394)	-0.028	-0.018	-0.062	0.03	-0.011	-0.019	-0.013	0.067	0.024	-0.022
